TTR transcr act = TTR transcription activators in neuroblastoma reporter cells, primary screen, cell-based, luminescence, SH-SY5Y, TTR promoter Gaussia luciferase; 100% = recombinant luciferase protein wells; activation, % at 16.7 µM; actives 1.3% (n = 92,000);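 active = activation above the mean of all tested compounds plus 3 SD, cut at about 9.5% in these data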;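 also: cells exposed to compounds for one day before reading; 0% = median of all test compound wells on the plate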
TTR inh HuH7 = TTR promoter reporter inhibitors in hepatoma cells, counter-screen for TTR transcription activator project, cell-based, luminescence, HuH7 hepatoma. shares compounds with TTR transcr act. HuH7 TTR promoter-Gaussia luciferase reporter. inhibition, % at 16.7 µM. actives 4% (n = 1,100). AID 1117279, 2014;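 active = average inhibition above the solvent-only control wells' mean plus 3 SD, cut at about 15% in these data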;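 also: 0% = cells with DMSO only and 100% = cells with inhibitor control FD; inhibitors lower well luminescence so higher value means more inhibition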
TTR act confirm = TTR transcription activators, retest, confirmation, cell-based, luminescence, SH-SY5Y, triplicate; shares compounds with TTR transcr act; 1,100 tested, under 10 active; activation, % at 16.7 µM; SHSY5Y TTR promoter Gaussia luciferase; 100% = purified Lucia enzyme wells, no cells;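 active = mean activation above a set limit taken from the earlier primary screen, cut at about 11% in these data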;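 also: 0% = DMSO-treated cells and 100% = recombinant Lucia luciferase without cells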
Numbers without * were called inactive. This is one part of a sample in which hits are shown more often than they occur.

SMILES | TTR transcr act | others
COc1ccc(CCN=C(N)NS(=O)(=O)c2cccs2)cc1OC | 3.6
O=C(O)c1ccc(COc2ccccc2/C=C2\NC(=O)N(Cc3ccc(F)cc3)C2=O)cc1 | 8.7
Cc1cccc(NC(=O)CNC(=O)c2cn(Cc3ccccc3)nc2-c2cccnc2)c1C | 1.7
OC(CN1CCN(c2ccccn2)CC1)Cn1c2ccc(Cl)cc2c2cc(Cl)ccc21 (configuration not stated) | 36.4* | TTR inh HuH7=-6.0;TTR act confirm=0.6
CC(=O)c1cccc(NC(=O)C2Cc3c(-c4ccccc4)ccnc3O2)c1 (configuration not stated) | -0.8
Cc1cc2ccc3ccccc3c2cc1CN(C)C | 5.7
COc1ccc(/C=C/C(=O)OCc2csc(-c3ccccc3)n2)cc1OC | -1.2
O=C(CSc1cccc[n+]1[O-])c1cc(Cl)ccc1Cl | 9.9* | TTR inh HuH7=-8.6;TTR act confirm=-0.2
COc1ccc(/C(N)=N/OC(=O)COc2ccccc2Cl)cc1 | 0.4
CC(C)(C)S(=O)N1Cc2cc(C(=O)NCc3ccc4c(c3)OCO4)nc(-c3cccc(-c4ccccc4)c3)c2[C@@H]1CCO (some centres not stated) | 1.4
C=CC[C@H](CC(=O)OC(C)(C)C)C(=O)OC[C@H]1CCCN1C(=O)[C@@H](CC=C)CC(=O)N(CCO)Cc1ccccc1 | 1.7
CC(O)C(=O)N/N=C/c1cccc2ccccc12 (configuration not stated) | -0.6
COc1cc(C(=O)NNC(=O)CNC(=O)C2CCCCC2)ccc1OC(C)C | -0.5
O=C(Nc1c(F)cc(F)cc1Br)c1cc(S(=O)(=O)N2CCN(c3ccccn3)CC2)ccc1F | 10.6* | TTR inh HuH7=1.2;TTR act confirm=-0.6
O=C1C(Cl)=C(NCCCN2CCOCC2)C(=O)N1CCc1ccccc1 | 69.5* | TTR inh HuH7=-2.7;TTR act confirm=-0.7
Cc1cc(C)n(CC(=O)Nc2ccccc2)n1 | 0.1
CC/C(=N/NC(=O)CCC(=O)Nc1ccccc1OC)c1ccccc1 | 4.7
CCC(c1nnnn1Cc1cccs1)N1CCN(C2CCCC2)CC1 (configuration not stated) | -0.5
O=C(Nc1ccccc1)N(CCc1nc2ccccc2[nH]1)C1CCCC1 | 3.3
CCC(c1nc2ccccc2[nH]1)N(Cc1cccnc1)C(=O)c1cc(-c2ccccc2)on1 (configuration not stated) | 1.1
O=C(N/N=C/c1cccnc1)c1ccco1 | 1.7
COc1ccc(CC(=O)c2ccc(OC)c(OC)c2)cc1 | 1.1
O=c1c2ccccc2sc2nc(C3CCCCC3)n(Cc3ccco3)c(=O)c12 | 16.7* | TTR inh HuH7=2.0;TTR act confirm=-1.3
CN(C)CC(=O)c1c(N)n(Cc2ccccc2)c(=O)n(C)c1=O | -0.4
COc1ccc(C(=O)C2CCN(c3ncnc4sccc34)CC2)cc1 | -3.9
SMILES | TTR transcr act | others
Cc1cc(NC(=O)COc2ccc(C(C)(C)C)cc2)no1 | -0.9
O=c1[nH][nH]c(=O)c(Cl)c1Cl | 11.7* | TTR inh HuH7=-13.6;TTR act confirm=0.1
C[C@H]1CN([C@@H](C)CO)C(=O)Cc2cc(NC(=O)Nc3ccccc3)ccc2O[C@H]1CN(C)Cc1ccccc1 | -3.3
Cc1ccc(N(CC(=O)NCC2CCCO2)C(=O)CCC(=O)Nc2nccs2)cc1C (configuration not stated) | -0.5
Cc1cc(=O)n(C(C)Cc2ccccc2)n1C(C)Cc1ccccc1 (configuration not stated) | 16.7* | TTR inh HuH7=-7.7;TTR act confirm=-0.4
Cc1cc([N+](=O)[O-])nn1CCCC(=O)Nc1cc(Cl)ccc1Cl | 14.4* | TTR inh HuH7=-13.0;TTR act confirm=-1.0
O=C(Nc1ccccc1)N(CCCN1CCOCC1)Cc1cc2cc3c(cc2[nH]c1=O)OCCO3 | -0.5
Cc1ccccc1OCCCSc1nc2ccccc2[nH]1 | 30.8* | TTR inh HuH7=-19.1;TTR act confirm=-0.2
CC[C@]12c3[nH]c4ccc(OC)cc4c3CCN1C(=O)C(CC(=O)NCCC1=CCCCC1)C[C@@H]2C(=O)N1CCN(C(=O)C2CC2)CC1 (some centres not stated) | -2.6
Cc1cccc(N2O[C@H]3C=C[C@@H]2C3)n1 | -0.8
C[C@@H]1CN([C@@H](C)CO)C(=O)c2cccc(NC(=O)Nc3cccc4ccccc34)c2O[C@H]1CN(C)S(=O)(=O)c1ccc2c(c1)OCCO2 | -1.8
CSc1ncccc1C(=O)OCC(=O)N(CC(C)C)c1c(N)n(Cc2ccccc2)c(=O)[nH]c1=O | -0.1
CCOc1ccccc1NC(=O)CCC(=O)Nc1ccccc1OCC | 1.7
O=S(=O)(c1ccccc1)N1CCN(S(=O)(=O)c2ccc3c(c2)OCCO3)CC1 | 0.3
C[C@H](CO)N1C[C@H](C)[C@@H](CN(C)C(=O)NC2CCCC2)Oc2cc(Br)ccc2S1(=O)=O | 17.9* | TTR inh HuH7=-10.1;TTR act confirm=2.4
CCOc1ccc(C(=O)NCC(=O)OCC(=O)Nc2nnc(-c3ccccc3)o2)cc1 | -2.2
O=C(O)c1cccc(-n2nc(-c3ccc(Cl)c([N+](=O)[O-])c3)c3ccccc3c2=O)c1 | 0.6
O=C(CN1CCN(S(=O)(=O)c2ccc(F)cc2)CC1)N1CCOCC1 | 0.4

Screens from PubChem.
